From PubChem BioAssay (EPA / NIEHS)
Calls of active or inactive are those of the source. Rule for the calls: active = hit-call score of the fitted dose curve at least 0.9, where 1 is the maximum; inactive = score below 0.9.

How the values were obtained:
[1] = CCTE_Shafer_MEA_acute_per_burst_spike_number_mean: CCTE's Neural Acute Assay for Average Number of Spikes Per Burst, Shafer Lab (AID 2284015);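 note: hits are decreases in mean spikes per burst versus baseline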
Summary of the method: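 We recorded spontaneous network firing of rat cortical neurons for 40 min before and 40 min during exposure to compound at 0.03-40 uM, at 37 C. Spikes were detected adaptively at 8x rms noise, and the change in average spikes per burst was fitted against DMSO.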

[2] = CCTE_Shafer_MEA_acute_interburst_interval_mean: CCTE's Neural Acute Assay for Mean Interburst Interval, Shafer Lab (AID 2284016);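 note: percent change of mean interburst interval versus each well's own pre-dose baseline; curves fitted for decrease in interburst interval relative to DMSO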
Summary of the method: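 MEA recording of spontaneous network bursting in primary rat cortical cultures; mean interburst interval was compared before and after a 40-min compound exposure (0.03-40 uM) and expressed as percent change, relative to DMSO.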

[3] = CCTE_Shafer_MEA_acute_burst_percentage_mean: CCTE's Neural Acute Assay for Percentage of Spikes in a Burst, Shafer Lab (AID 2284017);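 for AC50: curve fitted for loss of signal so potency reflects decreased burst percentage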
Summary of the method: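 Compounds were tested at 0.03-40 uM on primary rat cortical neuron networks grown over microelectrodes, with at least three wells per compound. Spontaneous firing was recorded for 40 min before and 40 min after dosing, and the change in burst percentage was computed per well.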

[4] = CCTE_Shafer_MEA_acute_burst_percentage_std: CCTE's Neural Acute Assay for Standard Deviation of Burst Percentage, Shafer Lab (AID 2284018);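 note: fitted in the negative direction so actives lower burst percentage SD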
Summary of the method: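 Rat primary cortical neurons on 48-well MEAs, DIV 13 or 15, 37 C. 40-min baseline then 40-min recording with compound (0.03-40 uM); well-level SD of per-electrode burst spike percentage, expressed as percent change from baseline.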

[5] = CCTE_Shafer_MEA_acute_per_network_burst_spike_number_mean: CCTE's Neural Acute Assay for Average Number of Spikes in a Network Burst, Shafer Lab (AID 2284019);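 for AC50: curve fitted for loss of signal so actives reduce spikes per network burst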
Summary of the method: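 Rat cortical cultures, DIV 13/15; spike threshold 8x rms noise, 300-5000 Hz band-pass, 12.5 kHz sampling; wells need >/= 10 active electrodes. Compound 0.03-40 uM, 40 min, 37 C; % change vs own baseline, DMSO negative control.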

[6] = CCTE_Shafer_MEA_acute_per_network_burst_spike_number_std: CCTE's Neural Acute Assay for Standard Deviation of Number of Spikes in a Network Burst, Shafer Lab (AID 2284020);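 note: fitted for decrease in spike-number SD versus DMSO so actives lower it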
Summary of the method: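 Rat cortical cultures, DIV 13/15, 37 C; 20-min stabilisation, 40-min baseline, compound 0.03-40 uM, 40-min re-record. Spikes detected at 8x rms noise (300-5000 Hz band-pass). Readout: % change from baseline in per-burst spike-number SD.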

[7] = CCTE_Shafer_MEA_acute_per_network_burst_electrodes_number_mean: CCTE's Neural Acute Assay for Mean Number of Electrodes in a Network Burst, Shafer Lab (AID 2284021);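 note: curves fitted for decreases only so hits reduce electrodes per burst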
Summary of the method: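 Readout: % change in mean electrodes active per network burst, post- vs pre-treatment, each well. Spikes detected at 8x rms noise after 300-5000 Hz band-pass; rat cortical cultures, DIV 13/15, compounds 0.03-40 uM, DMSO baseline.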

[8] = CCTE_Shafer_MEA_acute_network_burst_percentage: CCTE's Neural Acute Assay for Percentage of Network Bursts, Shafer Lab (AID 2284022);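 note: curves fitted for loss so actives lower network burst percentage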
Summary of the method: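 Rat cortical cultures, DIV 13/15; 20 min equilibration, 40 min baseline, compound 0.03-40 uM, 40 min recording, 37 C. Spikes: 300-5000 Hz band-pass, threshold 8x rms noise. Readout: % change in network-burst spike fraction; loss direction vs DMSO.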

[9] = CCTE_Shafer_MEA_acute_cross_correlation_area: CCTE's Neural Acute Assay for Area of Cross Correlation, Shafer Lab (AID 2284024);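 note: area under pooled inter-electrode spike cross-correlation near zero lag as percent change from own baseline; curves fitted for loss of cross-correlation area so actives lower synchrony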
Summary of the method: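 Rat cortical cultures, DIV 13/15, MEA; spikes detected at 8x rms noise (300-5000 Hz band-pass). Compound 0.03-40 uM, ≥3 wells each. Readout: % change in pooled inter-electrode cross-correlation area vs own baseline; DMSO negative control.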

Row | SMILES | outcome [1] | outcome [2] | outcome [3] | outcome [4] | outcome [5] | outcome [6] | outcome [7] | outcome [8] | AC50 [9] | AC50 [3] | AC50 [6] | AC50 [7] | AC50 [8] | outcome [9] | AC50 [1] | AC50 [5] | AC50 [2]
1 | CN/C(=N\[N+](=O)[O-])NCc1cnc(Cl)s1 | inactive | inactive | inactive | inactive | inactive | inactive | inactive | inactive | 0.16 µM (active) | – | – | – | – | – | – | – | –
2 | OC(c1ccc(Cl)cc1)(c1ccc(Cl)cc1)C(Cl)(Cl)Cl | inactive | inactive | – | inactive | inactive | – | – | – | – | 4.81 µM (active) | 20 µM (active) | 20 µM (active) | 20 µM (active) | inactive | – | – | –
3 | CCCC(=NOCC)C1=C(O)CC(CC(C)SCC)CC1=O (configuration not stated) | – | inactive | – | inactive | – | – | inactive | inactive | – | 27.7 µM (active) | 25.4 µM (active) | – | – | inactive | 29.1 µM (active) | 20.1 µM (active) | –
4 | CO/N=C(/C1=NOCCO1)c1ccccc1Oc1ncnc(Oc2ccccc2Cl)c1F | – | inactive | – | inactive | inactive | inactive | inactive | inactive | – | 20 µM (active) | – | – | – | inactive | 20 µM (active) | – | –
5 | CCCCC(O)(Cn1cncn1)c1ccc(Cl)cc1Cl (configuration not stated) | inactive | inactive | inactive | inactive | inactive | inactive | inactive | – | – | – | – | – | 2.23 µM (active) | inactive | – | – | –
6 | Nc1c(Cl)c(F)nc(OCC(=O)O)c1Cl | inactive | inactive | inactive | inactive | inactive | inactive | inactive | inactive | – | – | – | – | – | inactive | – | – | –
7 | N#CN=C1SCCN1Cc1ccc(Cl)nc1 | inactive | inactive | inactive | inactive | inactive | inactive | inactive | – | – | – | – | – | 4.76 µM (active) | inactive | – | – | –
8 | Cc1ccc(N=CN(C)C=Nc2ccc(C)cc2C)c(C)c1 | – | – | inactive | inactive | – | – | inactive | – | – | – | 4.1 µM (active) | – | 20 µM (active) | inactive | 0.308 µM (active) | 0.427 µM (active) | 0.16 µM (active)
